The panel holds about 83,000 compounds, 20% with a hit somewhere; the sample as a whole holds those more often.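 Results are percent growth after 48 hours of single-concentration exposure. 100 means growth as in untreated cells, lower positive values show inhibition; negative values down to -100 show cell death.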 A number with no mark means an inactive call. Calls of active or inactive are those of the source. Rule for the calls: active = growth percent below 10; inactive = the rest.
Key:
Experiment in all cases: NCI-60 one-dose screen, 48 h (100 = growth as untreated, 0 = no growth, -100 = all killed)
Details in all cases: 10 µM unless noted
SK-MEL-2 melanoma = test system: SK-MEL-2 melanoma
EKVX NSCLC = test system: EKVX NSCLC
SN12C renal = test system: SN12C renal
UO-31 renal = test system: UO-31 renal
TK-10 renal = test system: TK-10 renal
ACHN renal = test system: ACHN renal
CAKI-1 renal = test system: CAKI-1 renal
A498 renal = test system: A498 renal
CCRF-CEM leukemia = test system: CCRF-CEM leukemia
MOLT-4 leukemia = test system: MOLT-4 leukemia

Row | SMILES | growth (SK-MEL-2 melanoma) | growth (EKVX NSCLC) | growth (SN12C renal) | growth (UO-31 renal) | growth (TK-10 renal) | growth (ACHN renal) | growth (CAKI-1 renal) | growth (A498 renal) | growth (CCRF-CEM leukemia) | growth (MOLT-4 leukemia)
1 | O=C1/C(=C/C=C/c2ccco2)SC(=S)N1Cc1ccccc1 | 102% | 98% | 99.2% | 83.9% | 124% | 104% | 81% | 88.9% | 93.5% | 96.4%
2 | CC1CCN(CC(=O)Nn2c(COc3ccccc3)nc3ccccc3c2=O)CC1 | 87.2% | 86.1% | 96.3% | 70.7% | 125% | 102% | 71.2% | 81.8% | 89.4% | 88.1%
3 | Cn1cc(-c2cc3ncnc(Nc4ccc(CC(=O)Nc5nc(C(C)(C)C)cs5)cc4)c3s2)cn1 | 36.5% | 48% | 23.6% | 31.6% | 44.7% | 18.6% | 7.53% (active) | -4.34% (active) | 23.1% | 16%
4 | O=C(/C=C/c1cccc(F)c1)c1cccc(OCCCOc2cccc(C(=O)/C=C/c3cccc(F)c3)c2)c1 | 97.3% | 47.2% | 82% | 37.6% | 114% | 89.4% | 90.4% | 90.8% | 36.8% | 56.3%
5 | O=C1[C@@H]2Cc3c([nH]c4ccccc34)[C@H](c3ccc(Cl)cc3)N2C(=O)CN1C1CCN(Cc2ccccc2)CC1 | 82.3% | 47.1% | 46.4% | 26.3% | 81% | 49.4% | 27.3% | 57.5% | 36.7% | 27%
6 | O=C1[C@H]2Cc3c([nH]c4ccccc34)[C@H](c3ccc(Cl)cc3)N2C(=O)CN1C1CCN(CC2CCCCC2)CC1 | 98.2% | 81.5% | 69.7% | 39.1% | 112% | 74.8% | 37.9% | 80.4% | 39.3% | 35.1%
7 | CC(=O)N(O)CCCCCNC(=O)CCC(=O)N(O)CCCCCNC(=O)CCC(=O)N(O)CCCCCN(CCCCCCCCCC[P+](c1ccccc1)(c1ccccc1)c1ccccc1)CCCCCCCCCC[P+](c1ccccc1)(c1ccccc1)c1ccccc1 | -46.7% (active) | 5.96% (active) | 1.45% (active) | 52.3% | 26.5% | 29.7% | 29.3% | -3.27% (active) | 5.87% (active) | 8.41% (active)
8 | CC(=O)Nc1cc(N2CCOCC2)c2nc(NC(=O)c3[nH]c(C)c(Cl)c3Cl)sc2c1 | 83% | 85.1% | 49.8% | 57.9% | 112% | 49.3% | 93.1% | 95.6% | 74.2% | 65%
9 | O=C1C(SCc2ccccc2)=C(Cl)CN1c1ccccc1 | 110% | 97.9% | 95.7% | -90.8% (active) | 136% | 94.7% | 80.9% | 94.3% | 86.1% | 84.3%
10 | COc1cc(C(=O)c2cc(C(C)=O)c3ccc(C)cn23)cc(OC)c1OC | 37.5% | 46.5% | 42.4% | 44% | 76.3% | 51.3% | 34.3% | 38.3% | 47.1% | 28.5%
11 | C#CCOc1ccc(/C=N/Nc2nc(-c3ccc(OC)cc3)cs2)cc1 | 95.8% | 62.8% | 78.3% | 66.8% | 101% | 84.2% | 66.3% | 63% | 76.1% | 73.7%
12 | CC[C@H](CC[C@@H](C)[C@H]1CC[C@H]2[C@@H]3CC(=O)C4=CC(=O)/C(=C/c5ccc([N+](=O)[O-])cc5)C[C@]4(C)[C@H]3CC[C@]12C)C(C)C | 114% | 109% | 98.4% | 79.6% | 104% | 93.9% | 90.8% | 108% | 56.1% | 84.3%
13 | C/C(CC1(O)C(=O)Nc2ccccc21)=N\O (stereo not given) | 102% | 87.9% | 98% | 84.9% | 104% | 92.5% | 83.5% | 70.6% | 99.7% | 95.4%
14 | O=c1c2ccccc2cc2n1CCN=C2c1ccccc1 | 99.8% | 101% | 109% | 78.6% | 101% | 96.9% | 82.4% | 89.4% | 100% | 102%
15 | COc1ccc(C2CC(c3cccc(OCCCCOc4cccc(C5=NOC(c6ccc(OC)cc6)C5)c4)c3)=NO2)cc1 (stereo not given) | 103% | 102% | 95.3% | 79% | 104% | 104% | 89% | 111% | 72.8% | 92.2%
16 | N#C/C(=C\c1ccc(-c2ccc(Cl)c(Cl)c2)o1)C(=O)Nc1ncc(Cc2ccc(Cl)cc2)s1 | 87.9% | 32.2% | 12% | 24.9% | 68.5% | 59.1% | 57.4% | 40.9% | 31.9% | 58.6%
17 | COc1cc(OC)cc(-c2cc(-c3c[nH]c4ccccc34)nc(-c3c[nH]c4ccccc34)c2C#N)c1 | 88.4% | 91.5% | 95.1% | 71.3% | 124% | 97.2% | 91% | 96.7% | 97.2% | 98.6%
18 | CC(=O)/C(N=Nc1ccc2oc(=O)ccc2c1)=C(\C)O | 0.338% (active) | 30.8% | 35.6% | 15.4% | 23.8% | 18.2% | 33.3% | 29.8% | 13.1% | 16.4%
19 | CCCNNC(=O)c1ccc(-c2ccc(NC(=O)CCCCCCC(=O)N[C@H](C(=O)N3C[C@H](O)C[C@H]3C(=O)N[C@@H](C)c3ccc(-c4scnc4C)cc3)C(C)(C)C)cc2)cc1 | 7.01% (active) | 79.4% | 47.8% | 83.6% | 2.19% (active) | 78.2% | 61.8% | -14.4% (active) | 23.2% | 21.1%
20 | CN1CCN(c2ccc(Nc3nc(NCCCNS(=O)(=O)c4ccc(F)cc4)c4sccc4n3)cc2)CC1 | 107% | 93.5% | 82% | 64.7% | 140% | 70.4% | 67.6% | 128% | 31.1% | 21.6%
21 | C#CCN(C)CCCOc1ccc(NCc2ccc(/C=C/C(=O)NO)cc2)cc1Cl | -6.42% (active) | 16.3% | 12.1% | -57.4% (active) | -12% (active) | -41.4% (active) | -35.9% (active) | -72.2% (active) | 10.7% | 15.7%
22 | CN1CCN(CCNc2nc(-c3cccc(NS(=O)(=O)c4cccc5c(N(C)C)cccc45)c3)cs2)CC1 | 103% | 50% | 58.9% | 56.8% | 90.7% | 72.5% | 58.6% | 67.5% | 60.1% | 44.6%
23 | Cc1[nH]c(C(=O)Nc2ccccc2OCc2cccc(C(=O)NCCN)c2)cc1Cl | 92.8% | 105% | 93.9% | 92.2% | 98.9% | 95.1% | 90.2% | 68.3% | 27.4% | 68.6%
24 | CN1c2ccccc2Sc2cc(/C=N/Nc3ccnc4cc(Cl)ccc34)ccc21 | 98.3% | 94.2% | 95.7% | 84% | 115% | 109% | 103% | 131% | 56.2% | 82.4%
25 | O=C(CSc1nnc(-c2ccc(Cl)cc2)n1-c1ccccc1)Nc1cccc(F)c1 | 88.4% | 42.2% | 13.7% | -15.2% (active) | -14.7% (active) | -31.8% (active) | 14.1% | 57.9% | 91.3% | 85.8%

Reference: PubChem BioAssay (NCI)
